This note sets out measurements from PubChem BioAssay.

“And” between values parts separate entries of the source, which are not always exact repeats. Identical values can stand only once. Some structures have more than one record in an assay (separate samples or runs), and their calls can disagree. The source made the active and inactive calls.

Assay [1] in a line: small molecules captured by biotinylated probe aFSTL3 – biochemical, small-molecule microarray, fluorescence 635/667, stem cell growth factor project, primary screen (AID 1064).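 Note: measures binding of the biotinylated anti-FSTL3 antibody to printed compounds.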 To be noted: higher = more signal.
Assay [2] in a line: binders from COS7 lysate, DM2A8 probe, primary screen, torsin A project, cell lysate, small-molecule microarray, fluorescence 635/667 (AID 1065). To be noted: higher = more signal, COS7 lysate expressing mutant human TOR1A.
Assay [3] is described as follows: small molecules captured by biotinylated probe aFGF2 – biochemical, small-molecule microarray, fluorescence 635/667, stem cell growth factor project, primary screen (AID 1067).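 Note: measures binding of biotinylated aFGF2 protein to printed compounds on slides; z-score merges feature fluorescence and signal-to-noise across triplicate slides.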 To be noted: higher = more signal.
Assay [4] can be described thus: small molecules captured by biotinylated probe aFGF10 – biochemical, small-molecule microarray, fluorescence 635/667, stem cell growth factor project, primary screen (AID 1071).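 Note: score merges 667 nm spot intensity and signal to noise from triplicate slides.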 The following applies: higher = more signal.
The target in assay [5] is Neurogenic locus notch homolog protein 2 (Homo sapiens) (UniProt Q04721). The assay can be described thus: small molecules binding Notch2 protein – biochemical, small-molecule microarray, 635 nm fluorescence, stem cell growth factors, primary screen (AID 1073). The following applies: higher = more signal.
Assay [6] deals with Pro-neuregulin-1, membrane-bound isoform (Homo sapiens) (UniProt Q02297). The assay can be described thus: small molecules binding neuregulin-1 protein – biochemical, small-molecule microarray, fluorescence 635/667, psychiatric disease protein project, primary screen (AID 1075).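 Note: score combines 667 nm spot fluorescence with signal to noise.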 The following applies: NRG1 binding, 635 nm fluorescence, higher = more signal.
Assay [7] relates to Neuregulin-1 EGF-like domain. The assay can be described thus: small molecules binding NRG1 EGF domain – biochemical, small-molecule microarray, 635 nm fluorescence, primary screen (AID 1081).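 Note: binding of the protein to compounds printed on small-molecule microarray slides.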 To be noted: higher = more signal.
A short description of assay [8]: FRG1 expression reporter modulators in myotubes – cell-based, C2C12 myotubes, firefly/Renilla luciferase, luminescence, FRG1 inhibition for FSHD, primary screen (AID 1084). To be noted: FRG1 promoter luciferase, higher = more signal, called active from +8 up or from −8 down.
Assay [9] is described as follows: small molecules captured by biotinylated probe aFST – biochemical, small-molecule microarray, fluorescence 635/667, stem cell growth factor project, primary screen (AID 1086).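 Note: score merges 667 nm fluorescence with signal-to-noise of each printed compound spot.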 The following applies: higher = more signal.
A short description of assay [10]: binders of probe aHhip on microarray, primary screen, stem cell growth factor project, biochemical, small-molecule microarray, fluorescence 635/667 (AID 1087).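 Note: score merges spot fluorescence at 667nm with spot signal to noise ratio.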 The following applies: higher = more signal.
Assay [11] has as its system PRMT1 (protein arginine N-methyltransferase 1). The assay can be described thus: small molecules binding arginine methyltransferase PRMT1 – biochemical, small-molecule microarray, 635 nm fluorescence, primary screen (AID 1088).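 Note: binding of Prmt1 protein to compounds spotted on small-molecule microarray slides.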 To be noted: higher = more signal.
Assay [12] can be described thus: growth effects on S. cerevisiae YJM789 – YJM789 clinical isolate, OD600, 24 h, basal, primary screen (AID 1089).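 Note: growth of clinical yeast isolate S. cerevisiae YJM 789 seeded 1000 cells per well; test concentration not given here.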 The following applies: higher = more signal, called active from +8 up or from −8 down.
Assay [13] in a line: S. pombe growth modifiers, basal conditions – strain 972, OD600, 24 h, no modulator, primary screen (AID 1090).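 Note: basal condition with compound alone and no growth modifier present; test concentration not given here.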 To be noted: S. pombe 972 growth, higher = more signal, called active from +8 up or from −8 down.
The nature of assay [14]: budding yeast growth modifiers under rapamycin – strain BY4716, OD600, 96 h, primary screen (AID 1091). Note: test concentration not given here. To be noted: S. cerevisiae BY4716 + rapamycin, higher = more signal, called active from +8 up or from −8 down.
The target of assay [15] is Torsin-1A-interacting protein 2 (Homo sapiens) (UniProt Q8NFQ8). The assay can be described thus: small molecules binding lysate-expressed LULL1 – cell lysate, human LULL1 lysate, 635/667 nm fluorescence, primary screen (AID 1092).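 Note: probe is lysate of COS7 cells overexpressing human LULL1; score merges per-feature 667 nm fluorescence with signal-to-noise.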 The following applies: small-molecule microarray, hLULL1 lysate binding, 635 nm fluorescence; higher = more signal.
Assay [16] can be described thus: optical density change of DRC41 E. coli – strain DRC41, OD650, 24 h, E. coli filamentation project, primary screen (AID 1093).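 Note: MC1000 strain lacking acrAB efflux and sulA so SOS filamentation is blocked; test concentration not given here.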 To be noted: E. coli DRC41 growth, higher = more signal, called active from +8 up or from −8 down.
Assay [17] can be described thus: probe aLefty2 binding to arrayed compounds – biochemical, biotinylated probe, 635/667 nm fluorescence, primary screen (AID 1094).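 Note: score merges spot fluorescence near 667 nm with spot signal-to-noise ratio.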 To be noted: small-molecule microarray, higher = more signal.
Assay [18] has as its system Noggin (protein binding on small-molecule microarray). Kind of assay: small molecules binding Noggin protein – biochemical, 635/667 nm fluorescence, primary screen (AID 1095).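 Note: score merges 667 nm feature fluorescence with signal to noise over triplicate slides.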 To be noted: 635 nm fluorescence, higher = more signal.
Assay [19] addresses Neurogenic locus notch homolog protein 3 (Homo sapiens) (UniProt Q9UM47). Kind of assay: small molecules binding NOTCH3 protein – biochemical, 635/667 nm fluorescence, primary screen (AID 1096). The following applies: small-molecule microarray, 635 nm fluorescence, higher = more signal.
Assay [20] in a line: probe aEGFR binding to arrayed compounds – biochemical, biotinylated probe, 635/667 nm fluorescence, primary screen (AID 1097).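 Note: probe is a biotinylated anti-EGFR antibody binding compounds printed on slides; score combines fluorescence near 667 nm and signal to noise of each spot.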 To be noted: small-molecule microarray, higher = more signal.

Sequence of Pro-neuregulin-1, membrane-bound isoform (Homo sapiens) (Q02297 whole entry, looked up, the tested form may be a part, canonical isoform): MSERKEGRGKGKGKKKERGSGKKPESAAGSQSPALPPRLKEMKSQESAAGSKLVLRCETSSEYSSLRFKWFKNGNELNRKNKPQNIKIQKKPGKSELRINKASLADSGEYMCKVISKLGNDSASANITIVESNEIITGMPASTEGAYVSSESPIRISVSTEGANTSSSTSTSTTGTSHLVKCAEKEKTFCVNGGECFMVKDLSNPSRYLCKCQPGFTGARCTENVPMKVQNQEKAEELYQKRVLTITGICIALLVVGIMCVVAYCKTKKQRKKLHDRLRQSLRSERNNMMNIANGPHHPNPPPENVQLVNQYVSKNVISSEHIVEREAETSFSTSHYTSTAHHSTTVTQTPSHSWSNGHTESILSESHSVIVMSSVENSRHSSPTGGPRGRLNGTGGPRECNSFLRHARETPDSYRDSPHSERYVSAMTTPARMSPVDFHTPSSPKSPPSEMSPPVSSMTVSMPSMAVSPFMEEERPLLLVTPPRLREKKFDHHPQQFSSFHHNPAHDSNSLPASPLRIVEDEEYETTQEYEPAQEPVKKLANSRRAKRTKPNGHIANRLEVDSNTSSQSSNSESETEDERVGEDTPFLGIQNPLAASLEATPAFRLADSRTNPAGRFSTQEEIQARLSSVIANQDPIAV
Sequence of Neurogenic locus notch homolog protein 3 (Homo sapiens) (Q9UM47 whole entry, looked up): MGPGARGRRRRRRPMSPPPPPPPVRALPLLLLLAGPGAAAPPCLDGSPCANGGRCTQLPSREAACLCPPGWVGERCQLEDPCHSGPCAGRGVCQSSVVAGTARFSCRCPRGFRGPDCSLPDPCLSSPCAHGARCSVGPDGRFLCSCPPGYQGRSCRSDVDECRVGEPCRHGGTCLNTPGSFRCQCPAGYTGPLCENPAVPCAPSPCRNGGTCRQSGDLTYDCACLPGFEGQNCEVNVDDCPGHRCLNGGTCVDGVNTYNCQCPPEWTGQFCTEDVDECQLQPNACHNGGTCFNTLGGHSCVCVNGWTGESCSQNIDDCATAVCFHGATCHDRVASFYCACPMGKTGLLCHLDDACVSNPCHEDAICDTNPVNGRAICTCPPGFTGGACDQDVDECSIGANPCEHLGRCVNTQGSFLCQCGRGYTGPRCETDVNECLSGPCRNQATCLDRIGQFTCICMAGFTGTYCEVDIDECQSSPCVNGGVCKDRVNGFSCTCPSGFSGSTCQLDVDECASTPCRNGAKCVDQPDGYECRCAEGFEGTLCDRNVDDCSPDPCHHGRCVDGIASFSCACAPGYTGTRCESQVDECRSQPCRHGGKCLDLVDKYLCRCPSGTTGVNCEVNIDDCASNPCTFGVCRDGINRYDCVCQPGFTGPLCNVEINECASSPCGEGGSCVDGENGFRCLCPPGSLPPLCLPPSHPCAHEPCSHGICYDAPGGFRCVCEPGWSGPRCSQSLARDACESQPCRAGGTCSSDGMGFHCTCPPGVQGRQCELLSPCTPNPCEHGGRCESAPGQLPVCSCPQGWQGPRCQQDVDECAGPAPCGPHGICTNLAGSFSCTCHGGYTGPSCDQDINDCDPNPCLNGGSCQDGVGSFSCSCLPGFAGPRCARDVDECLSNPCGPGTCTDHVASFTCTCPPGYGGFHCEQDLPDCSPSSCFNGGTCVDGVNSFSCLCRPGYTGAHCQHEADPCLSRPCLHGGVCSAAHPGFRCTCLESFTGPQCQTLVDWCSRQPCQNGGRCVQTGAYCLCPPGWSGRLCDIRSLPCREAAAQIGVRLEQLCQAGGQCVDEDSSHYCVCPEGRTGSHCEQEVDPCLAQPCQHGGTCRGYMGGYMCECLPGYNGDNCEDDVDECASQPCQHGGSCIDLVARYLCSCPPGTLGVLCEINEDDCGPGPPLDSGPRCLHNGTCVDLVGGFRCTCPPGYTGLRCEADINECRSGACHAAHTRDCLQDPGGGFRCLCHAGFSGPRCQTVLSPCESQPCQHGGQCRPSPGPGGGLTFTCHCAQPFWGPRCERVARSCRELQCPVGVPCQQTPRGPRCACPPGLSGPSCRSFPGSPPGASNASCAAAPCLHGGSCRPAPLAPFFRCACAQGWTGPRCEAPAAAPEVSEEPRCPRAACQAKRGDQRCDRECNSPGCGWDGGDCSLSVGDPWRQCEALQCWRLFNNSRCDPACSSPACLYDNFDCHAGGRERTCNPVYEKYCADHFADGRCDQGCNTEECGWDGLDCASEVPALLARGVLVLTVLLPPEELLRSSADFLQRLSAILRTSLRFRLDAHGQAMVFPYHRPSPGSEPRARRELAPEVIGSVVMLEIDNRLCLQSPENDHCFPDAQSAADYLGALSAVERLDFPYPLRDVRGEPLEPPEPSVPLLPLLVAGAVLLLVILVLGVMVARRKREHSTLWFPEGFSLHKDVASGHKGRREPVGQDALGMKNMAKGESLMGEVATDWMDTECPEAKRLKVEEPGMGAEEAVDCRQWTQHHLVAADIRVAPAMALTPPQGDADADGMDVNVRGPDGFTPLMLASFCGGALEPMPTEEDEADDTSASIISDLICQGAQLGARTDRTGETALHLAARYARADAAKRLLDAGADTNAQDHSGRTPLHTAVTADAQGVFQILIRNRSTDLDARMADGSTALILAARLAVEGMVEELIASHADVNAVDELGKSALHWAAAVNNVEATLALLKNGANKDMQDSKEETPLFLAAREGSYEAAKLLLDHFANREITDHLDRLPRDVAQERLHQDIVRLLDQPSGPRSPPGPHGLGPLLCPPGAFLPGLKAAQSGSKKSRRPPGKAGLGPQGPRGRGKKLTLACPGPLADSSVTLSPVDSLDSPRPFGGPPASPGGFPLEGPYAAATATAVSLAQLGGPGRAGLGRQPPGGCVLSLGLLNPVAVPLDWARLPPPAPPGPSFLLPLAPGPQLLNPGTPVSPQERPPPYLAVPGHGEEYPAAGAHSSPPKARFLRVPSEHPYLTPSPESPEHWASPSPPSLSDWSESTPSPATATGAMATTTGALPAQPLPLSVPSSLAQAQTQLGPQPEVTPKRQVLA
Sequence of Torsin-1A-interacting protein 2 (Homo sapiens) (Q8NFQ8 whole entry, looked up): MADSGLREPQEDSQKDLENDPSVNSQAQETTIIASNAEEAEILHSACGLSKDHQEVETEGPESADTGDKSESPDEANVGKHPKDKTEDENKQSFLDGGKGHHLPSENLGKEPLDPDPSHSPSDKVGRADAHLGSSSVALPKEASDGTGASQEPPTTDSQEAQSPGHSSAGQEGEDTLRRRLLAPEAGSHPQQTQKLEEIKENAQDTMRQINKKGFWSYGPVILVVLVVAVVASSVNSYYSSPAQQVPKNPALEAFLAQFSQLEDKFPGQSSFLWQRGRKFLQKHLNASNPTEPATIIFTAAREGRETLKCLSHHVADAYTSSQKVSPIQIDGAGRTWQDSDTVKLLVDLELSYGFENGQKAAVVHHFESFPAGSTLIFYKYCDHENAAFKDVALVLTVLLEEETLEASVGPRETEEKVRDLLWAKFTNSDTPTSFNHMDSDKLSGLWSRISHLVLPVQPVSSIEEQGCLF

On to `C=CCN(CCCC)C(=O)C1N(c2c(Cl)cccc2CO)C(=O)C2C(C(=O)O)C3C=CC21O3` (stereo not given), for which the composite z-score was 1.38 and 0.489 in assay [1]; -0.331 and -0.392 in [2]; -0.247 and -0.307 in assay [3]; -0.842 and -1.3 in [4]; -1.17 and -1.13 in [5]; -0.909 and 0.0849 in [6]. The composite z-score was -0.981 and 0.374 in assay [7]; -0.931 and -0.719 in assay [9]; -0.412 and -0.323 in assay [10]; -0.502 and 0.174 in assay [11]; -1.27 and 3.03 in [15]; -0.0948 and -0.113 in [17]. The composite z-score in assay [18] was -2.38 and -0.509; in assay [19] it was -1.73 and -0.0461; in assay [20], -0.308 and -0.0286. For the same compound, the z-score in assay [8] was 0.183 (inactive) and -0.987 (inactive); in [12], 0.381 (inactive) and 0.588 (inactive); in [13], -0.162 (inactive) and -0.186 (inactive); in assay [14], 0.258 (inactive) and -0.535 (inactive); in assay [16] it was 0.455 (inactive) and 3.02 (inactive).

As for `C=CCN(C(=O)C(c1cccs1)N(CCOCCO)C(=O)/C=C\C(=O)O)C(C)(C)C` (stereo not given), the composite z-score is 0.982 and 1.01 in assay [1]; -0.718 and -0.131 in assay [2]; -0.228 and -0.192 in assay [3]; -0.708 and -0.376 in assay [4]; -1.28 and -1.44 in [5]; -0.395 and -0.988 in [6]. The composite z-score in assay [7] was 0.484 and 0.745; in assay [9], -0.78 and -1.06; in assay [10], -0.277 and -0.169; in assay [11] it was -1.16 and -0.597; in assay [15], -2.06 and 0.15; in assay [17], -0.0674 and -0.167. For the same compound, the composite z-score in [18] was -1.85 and -2.31; in assay [19], -1.9 and -0.936; in assay [20], -0.277 and -0.339. For the same compound, the z-score in assay [8] was -0.0773 (inactive) and -0.143 (inactive); in assay [12] it was 0.592 (inactive) and 0.385 (inactive); in assay [13] it was -1.35 (inactive) and -0.863 (inactive); in assay [14], 0.103 (inactive) and 0.0577 (inactive); in assay [16] it was 1.41 (inactive) and 0.711 (inactive).

Take `C=C[C@H](C)[C@H](O)c1ccc(O)c2ccccc12`: the composite z-score in assay [1] was 0.101 and 0.398; in [2] it was 0.848 and -0.282; in assay [3], -0.144 and -0.0541; in assay [4], -0.737 and -0.0937; in assay [5], -1.43 and -0.16; in assay [6], -0.532 and -0.889. Besides, the composite z-score in [7] is 0.316 and -0.53; in [9] it was -1.03 and -0.735; in assay [10], -0.12 and -0.0994; in [11], -0.0037 and -0.738; in assay [15], 0.48 and 0.622; in [17], -0.274 and -0.168. For the same compound, the composite z-score is -0.431 and -0.211 in assay [18]; -0.283 and -0.073 in assay [19]; -0.275 and -0.203 in [20]. For the same compound, the z-score in assay [8] is -0.891 (inactive) and -0.971 (inactive); in assay [12] it was -3.96 (inactive) and -3.22 (inactive); in assay [13], -10.7 (active) and -6.18 (inactive); in assay [14] it was 4.04 (inactive) and 4.01 (inactive); in [16] it was 1.84 (inactive) and 1.81 (inactive).

With `C=CCN(CCCC)C(=O)C1N(C(C)(C)CO)C(=O)C2C(C(=O)O)C3C=CC21O3` (stereo not given), the composite z-score in [1] was 0.501 and 0.858; in [2], -0.796 and -1.83; in [3] it was -0.249 and -0.252; in assay [4], -1.94 and -1.01; in [5] it was -1.33 and -1.67; in assay [6], 1.06 and -1.21. Moreover, the composite z-score in [7] is 0.111 and -0.645; in [9] it was -1.12 and -0.587; in assay [10], -0.204 and -0.0645; in assay [11], -0.278 and -1.01; in assay [15] it was -0.523 and -0.805; in assay [17], -0.223 and -0.124. Also, the composite z-score is -2.07 and -1.17 in assay [18]; -0.732 and -0.74 in assay [19]; -0.23 and -0.336 in assay [20]. Further, the z-score was 1.4 (inactive) and 0.963 (inactive) in assay [8]; -0.412 (inactive) and 0.0394 (inactive) in assay [12]; 0.0945 (inactive) and 0.0925 (inactive) in assay [13]; -0.626 (inactive) and -0.302 (inactive) in [14]; -0.21 (inactive) and -0.367 (inactive) in [16].
